Bioassay records (PubChem)
The list is not random: actives were taken first. Their share in the collection is about 1%.
TcdB inh – blocks C. difficile toxin B glycohydrolase activity; inhibition, % at 9.99 µM; P18177; hit rate 0.24% among 350,000; TcdB glycohydrolase enzymatic assay, plate reader; in the data active means inhibition above about 10%
Target sequence (P18177 whole entry, looked up): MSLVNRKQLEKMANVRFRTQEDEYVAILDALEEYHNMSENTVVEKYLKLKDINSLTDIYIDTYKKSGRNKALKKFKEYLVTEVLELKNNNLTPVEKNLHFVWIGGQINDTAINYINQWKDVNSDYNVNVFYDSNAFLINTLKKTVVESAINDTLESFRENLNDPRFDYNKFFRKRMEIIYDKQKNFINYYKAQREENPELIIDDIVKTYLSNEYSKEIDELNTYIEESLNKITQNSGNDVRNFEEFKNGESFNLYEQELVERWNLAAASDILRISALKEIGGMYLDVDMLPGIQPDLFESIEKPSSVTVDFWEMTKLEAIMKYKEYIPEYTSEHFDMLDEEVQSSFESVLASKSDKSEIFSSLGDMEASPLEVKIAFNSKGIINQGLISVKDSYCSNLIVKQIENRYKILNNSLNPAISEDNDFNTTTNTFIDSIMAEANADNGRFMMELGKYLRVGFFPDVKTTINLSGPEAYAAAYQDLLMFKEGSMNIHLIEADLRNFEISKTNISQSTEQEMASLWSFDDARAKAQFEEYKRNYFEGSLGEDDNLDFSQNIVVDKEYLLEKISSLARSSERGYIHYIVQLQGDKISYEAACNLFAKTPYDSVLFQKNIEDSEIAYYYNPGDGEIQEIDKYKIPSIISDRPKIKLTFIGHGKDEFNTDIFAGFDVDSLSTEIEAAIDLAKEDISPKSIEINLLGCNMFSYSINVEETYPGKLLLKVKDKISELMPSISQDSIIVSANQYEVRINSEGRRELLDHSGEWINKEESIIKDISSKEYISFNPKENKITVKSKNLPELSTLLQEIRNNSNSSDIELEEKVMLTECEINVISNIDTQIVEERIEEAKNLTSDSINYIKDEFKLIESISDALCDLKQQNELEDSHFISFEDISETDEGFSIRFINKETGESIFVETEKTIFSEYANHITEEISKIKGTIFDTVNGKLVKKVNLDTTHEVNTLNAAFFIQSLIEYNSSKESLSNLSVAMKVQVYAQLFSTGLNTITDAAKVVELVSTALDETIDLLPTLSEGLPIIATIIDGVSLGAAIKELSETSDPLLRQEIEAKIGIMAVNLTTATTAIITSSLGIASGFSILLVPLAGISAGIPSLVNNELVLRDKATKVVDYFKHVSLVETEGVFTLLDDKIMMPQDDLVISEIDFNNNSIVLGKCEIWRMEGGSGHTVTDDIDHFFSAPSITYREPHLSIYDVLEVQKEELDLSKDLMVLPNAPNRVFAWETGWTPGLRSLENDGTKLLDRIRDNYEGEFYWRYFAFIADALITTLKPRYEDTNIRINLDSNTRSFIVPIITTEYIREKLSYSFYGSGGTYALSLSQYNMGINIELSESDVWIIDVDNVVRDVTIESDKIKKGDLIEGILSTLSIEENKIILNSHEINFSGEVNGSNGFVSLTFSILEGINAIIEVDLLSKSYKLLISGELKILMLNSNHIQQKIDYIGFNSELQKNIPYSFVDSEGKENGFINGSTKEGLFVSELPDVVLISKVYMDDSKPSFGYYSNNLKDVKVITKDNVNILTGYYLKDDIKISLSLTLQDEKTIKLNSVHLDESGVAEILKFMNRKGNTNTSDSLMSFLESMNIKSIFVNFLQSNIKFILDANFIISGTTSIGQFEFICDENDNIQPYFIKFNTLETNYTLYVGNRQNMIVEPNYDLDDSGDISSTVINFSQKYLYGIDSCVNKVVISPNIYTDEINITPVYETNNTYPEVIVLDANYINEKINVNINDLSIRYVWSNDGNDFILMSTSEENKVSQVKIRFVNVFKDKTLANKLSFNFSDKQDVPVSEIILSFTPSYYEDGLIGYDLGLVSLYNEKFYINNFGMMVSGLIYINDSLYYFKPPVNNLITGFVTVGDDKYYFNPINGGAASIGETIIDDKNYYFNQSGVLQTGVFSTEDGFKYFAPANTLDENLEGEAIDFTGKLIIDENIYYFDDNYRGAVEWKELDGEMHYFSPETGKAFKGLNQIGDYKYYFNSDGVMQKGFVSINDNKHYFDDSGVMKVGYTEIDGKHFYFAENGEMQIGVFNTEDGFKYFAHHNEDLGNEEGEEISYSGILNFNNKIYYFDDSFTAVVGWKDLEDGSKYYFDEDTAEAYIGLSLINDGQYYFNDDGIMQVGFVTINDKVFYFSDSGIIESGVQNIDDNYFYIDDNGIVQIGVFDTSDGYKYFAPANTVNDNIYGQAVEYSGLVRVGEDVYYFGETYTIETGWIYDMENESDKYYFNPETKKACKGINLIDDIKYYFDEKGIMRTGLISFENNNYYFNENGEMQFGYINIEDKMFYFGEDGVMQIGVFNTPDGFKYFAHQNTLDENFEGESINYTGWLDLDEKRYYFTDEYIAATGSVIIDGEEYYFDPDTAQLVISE
SSB-PriA inh – K. pneumoniae PriA-SSBct interaction inhibition. AlphaScreen SSBct-PriA binding, biotinylated peptide. inhibition, % at 33 µM. hit rate 0.6% among 430,000. AID 1272365; in the data active means inhibition mostly above about 37%, no sharp cut-off; inactive means mostly below about 20%;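 further: plate controls were negative control peptide for no effect and reference peptide for full effect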
PrP 5UTR inh – inhibition of PrP 5' UTR reporter expression; cell-based PrP 5' UTR mRNA reporter, plate reader; inhibition, % (no concentration beside the values); hit rate 0.35% among 340,000; in the data active means inhibition above about 52%; further: 0 = median of the neutral control wells
FadD28 FP inh – blocks FadD28 binding to the bisubstrate probe; hit rate 0.22% among 360,000; inhibition, % at 12.5 µM; fluorescence polarization; AID 588549; in the data active means inhibition above about 8.5%, passing the limit was not always enough
Mtb hypoxia inh – reduces hypoxia-regulated biosensor signal in M. tuberculosis | fluorescence inhibition, % (test concentration not listed) | hit rate 0.1% among 300,000 | AID 1159583 | M. tuberculosis hypoxia-regulated fluorescent reporter, fluorescence; in the data active means fluorescence inhibition mostly above about 23%, no sharp cut-off; inactive means mostly below about 17%
Mtb BioA inh – blocks M. tuberculosis BioA enzyme activity; purified M. tuberculosis BioA enzyme, plate reader; inhibition, % at 9.99 µM; hit rate 0.096% among 360,000; AID 602481; in the data active means inhibition above about 40%
Numbers without * were called inactive; i = inactive; / = not tested or not shown; ! = a repeat was not active.

SMILES | TcdB inh | SSB-PriA inh | PrP 5UTR inh | FadD28 FP inh | Mtb hypoxia inh | Mtb BioA inh
C=CCc1ccc2c(c1)OCO2 | 0.7 | / | / | / | / | /
COC(=O)c1[nH]c2c(c1C)C(=O)CC(c1ccc(OC)c(OC)c1)C2 (stereo unspecified) | 0.8 | 12.4 | 5.5 | / | 8.0 | 6.4
COc1cc(/C=C2/C(=O)NN(c3ccc(Cl)c(Cl)c3)C2=O)cc([N+](=O)[O-])c1O | 0.8 | 2.6 | / | 28.2* | -7.3 | 0.0
COc1cnc(-c2ccccn2)nc1Oc1ccc(Cl)cc1 | / | 52.3* | -4.9 | -3.9 | 5.8 | -2.9
COc1cccc(-c2c(-c3cc(OC)cc(OC)c3)n(C)c3ccc(-c4cnc(N5CCOCC5)nc4)cc23)c1 | 2.5 | 4.5 | -19.3 | -1.3 | 45.2* | 0.9
O=C(c1ccccc1F)N1CCN(c2ccccn2)CC1 | 0.2 | 3.5 | 8.6 | -1.9 | -7.9 | -0.2
COc1ccc(/C=C/C(=O)NC(=S)NN2CCCCC2c2cccnc2)cc1OC (stereo unspecified) | 0.4 | -5.4 | 18.4 | 0.2 | -6.2 | /
CS(=O)(=O)Nc1ccc2c(c1)[C@H]1C[C@@H](CC(=O)NC3CCCC3)O[C@@H](CO)[C@H]1O2 | -0.3 | / | / | / | / | -1.2
O=C1C2=C(Nc3ccccc3SC2c2ccco2)c2ccccc21 (stereo unspecified) | / | 48.0* | -24.1 | -2.0 | 4.1 | 1.0
OCC1(Cc2ccccc2)CCN(Cc2cnn(-c3ccccc3F)c2)CC1 | -1.2 | 1.5 | -4.6 | -1.7 | -6.3 | /
Cc1ccc(NC(=O)C(=O)NCc2cccs2)c([N+](=O)[O-])c1 | / | 56.0* | / | / | / | /
S=C(NCc1ccccc1)NCc1cccc(CNC(=S)NCc2ccccc2)c1 | 0.9 | -11.2 | 2.9 | 24.9* | -7.2 | 3.2
COc1ccc(C(CCN2CCOCC2)c2c(OC)cc(OC)c3c(-c4ccccc4)cc(=O)oc23)cc1 (stereo unspecified) | 0.3 | -2.1 | 19.7 | -1.7 | -1.7 | -0.8
O=S(=O)(c1ccccc1)c1cc(O)ccc1O | -7.6 | 3.8 | -0.4 | 0.4 | -3.6 | -3.8
C/C(=N/Nc1ccc(C(=O)O)cc1)c1ccc2c(c1)Nc1ccccc1S2 | 2.5 | i | -30.0 | 19.9* | 7.0 | /
Cc1cc(C=O)c(C)n1-c1cc(C(F)(F)F)ccc1N1CCOCC1 | / | 2.7 | -19.8 | -0.4 | -4.2 | -2.6
Cc1ccc(NCc2ccc(O)c3ncccc23)cc1 | 0.7 | 33.3 | -14.2 | -3.1 | 2.7 | /
C(=C\c1nc(-c2ccncc2)no1)/c1ccccc1 | 0.4 | -12.7 | -69.6 | -1.4 | 16.3 | -0.9
Cc1ccc(N2C(=O)N(CC(=O)Nc3ccccc3C)C(=O)C2C)cc1 (stereo unspecified) | 1.5 | 7.5 | -2.9 | -0.2 | 0.3 | 0.9
CC1CCN(C(=O)c2[nH]cnc2C(=O)N[C@@H](C)C(=O)OCc2ccccc2)CC1 | 0.0 | 44.1* | -18.9 | -1.1 | / | 0.1
O=S(=O)(O)c1ccc(O)c2ncccc12 | / | 99.0* | / | / | / | /
CC(C)(C)c1ccc(OCC(=O)Nc2ccc3c(c2)CN(C(=O)c2ccco2)CC3)cc1 | / | 6.0 | / | / | / | /
COCCn1cnc2c1c(=O)n(CC(=O)c1ccc3c(c1)OCCO3)c(=O)n2Cc1ccccc1 | 1.5 | -4.5 | -10.1 | -2.3 | -12.1 | /
Cc1ccc(C2=NS(=O)(=O)N(C)C(C(=O)NC(C)c3ccccc3)=C2)cc1 (stereo unspecified) | 1.7 | 8.8 | -22.1 | -3.6 | 6.0 | 2.8
COc1cccc(NCc2cc(=O)oc3cc(C)c(O)cc23)c1 | 2.8 | -10.2 | -26.1 | 0.4 | -2.3 | -1.6
SMILES | TcdB inh | SSB-PriA inh | PrP 5UTR inh | FadD28 FP inh | Mtb hypoxia inh | Mtb BioA inh
O=c1cccnn1CCNS(=O)(=O)c1cc(C(F)(F)F)cc(C(F)(F)F)c1 | / | 38.0* | / | / | / | /
N#Cc1ccccc1NC(=O)CSc1nccn1-c1ccc(C(=O)NCc2ccccc2F)cc1 | / | 35.0* | / | / | / | /
CC(=NNC(=O)C(C)Oc1ccc([N+](=O)[O-])cc1)c1ccccn1 (stereo unspecified) | / | 47.8* | / | / | 1.3 | /
O=C(c1ccco1)N1CCc2ccc(NS(=O)(=O)Cc3ccccc3Cl)cc2C1 | / | 10.0 | / | / | / | /
COc1cc(NC(=O)NCC(c2ccc3c(c2)CCCN3C)N2CCCC2)cc(OC)c1 (stereo unspecified) | / | 40.0* | / | / | / | /
CC(=O)OCC1=C(C(=O)O)N2C(=O)C(NC(=O)COc3ccc(F)cc3)C2SC1 (stereo unspecified) | 2.1 | 6.1 | -42.6 | 1.2 | 37.2* | 0.9
COc1cc(NCCCC(C)N)c2ncccc2c1 (stereo unspecified) | / | 49.2* | -8.9 | 8.7* | 19.9 | -5.6
CS(=O)(=O)c1ccc(N2CCC(Cc3ccccc3)CC2)c([N+](=O)[O-])c1 | / | 41.0* | / | / | / | /
CCc1ccc(NC(=O)Cn2ccn(-c3cccc(Cl)c3)c(=O)c2=O)cc1 | -0.5 | -12.4 | -23.3 | -1.1 | / | -0.6
O=C(Nc1ccc2c(c1)OCO2)c1c[nH]c(=O)n(-c2ccc(F)cc2)c1=O | 1.4 | 38.0*! | -20.0 | -1.9 | 12.6 | -0.7
Brc1ccc2c(c1)OCCSCCOCCSCCO2 | / | 43.0* | / | / | / | /
COc1cc(OC)c2c(C)cc(=O)oc2c1C(CCN1CCOCC1)c1ccc(N(C)C)cc1 (stereo unspecified) | -5.6 | 45.2* | -12.8 | 0.4 | 9.2 | -1.3
COc1ccc(-c2ccc3c(c2)[C@@H]2[C@@H](CCN2C(=O)C2CC2)[C@@H](CO)N3C)cc1 | -0.1 | / | / | / | / | 0.1
CCCCCc1cc(=O)oc2c(C(CCN3CCCC(C)C3)c3ccc4c(c3)OCO4)c(OC)cc(OC)c12 (stereo unspecified) | 1.4 | 30.6 | -3.2 | -9.1 | / | -1.2
C/C(=N\NC(=O)c1c([N+](=O)[O-])c(C)nn1C)c1ccc(NC(=O)C2CCCC2)cc1 | 1.3 | / | 66.6* | -0.2 | / | 0.8
O=Cc1c(N2CCSCC2)nc2ccccn2c1=O | -2.9 | 0.8 | -8.2 | -3.6 | 40.2* | 1.2
O=C(CSc1ccc(-c2ccccn2)nn1)NCc1ccccc1 | 2.1 | 50.0*! | -19.0 | -3.7 | 14.7 | /
COc1ccc(Br)cc1C(=O)Nc1ccc(C(=O)O)cc1 | 1.5 | -4.2 | 8.5 | -3.7 | -1.2 | -1.3
O=C1CN(C(=O)COC(=O)c2c(F)cccc2Cl)c2ccccc2N1 | 0.4 | 4.7 | -11.6 | -2.6 | 30.3* | 0.1
Cn1c(COc2ccc(Cl)cc2)nnc1SCC(=O)NC1CC1 | 0.3 | 1.1 | -16.5 | -3.5 | 34.3* | 3.3
COc1ccc(C(=O)Nc2cc(C)nn2-c2nc3c(cnn3-c3ccc(C)cc3)c(=O)[nH]2)cc1 | / | 0.0 | / | / | / | /
Cc1cc(O)c(C(C)C)cc1N=Nc1ccccc1C(=O)O | 5.7 | 13.2 | -12.8 | 1.5 | 50.8* | 3.3
Cc1cc(C)c2sc(NC(=O)c3ccco3)nc2c1 | / | -17.0 | / | / | / | /
CCSc1ccc(CC(=O)Nc2nc(-c3ccc(Cl)cc3Cl)cs2)cc1 | / | -15.0 | / | / | / | /
COc1cc(/C=C2/C(=O)NN(c3cccc(F)c3)C2=O)ccc1OC(=O)c1ccco1 | -0.9 | 1.6 | -0.1 | 4.2 | 6.3 | -2.1
CSCc1ccc(C(=O)Nc2nc(-c3ccccn3)cs2)cc1 | / | 114.0* | / | / | / | /
COc1ccc(NC(=O)Nc2cccc([N+](=O)[O-])c2)cc1Cl | 1.2 | 23.1 | -34.2 | 16.4* | 6.8 | 2.0
CC(=O)c1ccc(C(=O)N(CCCn2ccnc2)c2nc3c(C)cc(C)cc3s2)cc1 | / | 49.0* | / | / | / | /
Cc1cccc(OCCNc2cc(N3CCN(C)CC3)ccc2[N+](=O)[O-])c1 | / | 5.8 | -20.9 | -18.2 | 10.0 | -0.2
